Data from PubChem BioAssay.

Assays:
[1] = tested on: Botulinum neurotoxin type F light chain protease (Clostridium botulinum); assay: Clostridium botulinum type F light chain protease inhibitors, microsphere substrate cleavage, validation (AID 588459); settings: multiplex microsphere protease substrate cleavage assay, flow cytometry; at 10 µM; active compounds read high
[2] = target: Botulinum neurotoxin type A (Clostridium botulinum) (UniProt P0DPI0); assay: BoNT/A light chain protease inhibitors, biochemical, multiplex microsphere flow cytometry, validation set (AID 588460); settings: at 10 µM, active compounds read high
[3] = target: Lethal factor (Bacillus anthracis) (UniProt P15917); assay: Bacillus anthracis lethal factor inhibition, microsphere flow cytometry protease assay, validation at 10 µM (AID 588461); settings: multiplex microsphere protease cleavage assay, active compounds read high

Measured: inhibition

CC(C)NS(=O)(=O)c1ccc(OCC(=O)Nc2cccc(F)c2)cc1
inactive: [1] -3.9% | [2] -0.3% | [3] -0.8%

COc1ccc(OC(C)C(=O)Nc2ccc([N+](=O)[O-])cc2)cc1 (stereo not given)
inactive: [1] 4% | [2] 1.9% | [3] -0.5%

COC(=O)CN1CC(=O)N(c2ccccc2)C1=S
inactive: [1] -0.8% | [2] 0% | [3] -1%

O=C1C2CC=C(Cl)CC2C(=O)N1CCc1c[nH]c2ccccc12 (stereo not given)
inactive: [1] 0.7% | [2] 0.1% | [3] 0.1%

Cc1ccc(C(=O)NC(=S)NCCCN2CCOCC2)cc1
inactive: [1] 3.6% | [2] -1.4% | [3] 6.1%

C=CCn1c(N2CCCCCC2)nc2c1c(=O)n(C)c(=O)n2C
inactive: [1] 0.2% | [2] 1.4% | [3] -4.7%

CN(C)CCOC(c1ccccc1)c1ccccc1
inactive: [1] -0.7% | [2] 0.3% | [3] -5%

O=C(CN1C(=O)/C(=C/c2cccc(Br)c2)SC1=S)Nc1cccnc1
inactive: [1] 1.8% | [2] -0.3% | [3] 4.2%

c1coc(-c2nnc3n2C2(CCCC2)Cc2ccccc2-3)c1
inactive: [1] 2.5% | [2] -1.4% | [3] -5.9%

COc1ccc(S(N)(=O)=O)cc1C(N)=O
inactive: [1] 1.6% | [2] 0.4% | [3] -0.3%

CC(C)Cc1ccc(C(C)C(=O)Nc2ccc(O)cc2)cc1 (stereo not given)
inactive: [1] -3.6% | [2] -1.3% | [3] -6.8%

COc1ccc(CN2CCCCC2C(=O)Nc2ccc(OC)c(OCC(C)C)c2)cc1OC (stereo not given)
inactive: [1] 0.9% | [2] 0.2% | [3] -1.3%

C=CCc1cc(Cl)ccc1OCCOCCN(C)C
inactive: [1] -0.1% | [2] -1.3% | [3] -1.2%

Cc1ccc2occ(C(=O)c3ccco3)c(=O)c2c1
inactive: [1] 1.1% | [2] -0.5% | [3] 2.6%

OCC1CCN(Cc2cn(Cc3ccccc3)nc2-c2cc3ccccc3o2)CC1
inactive: [1] -0.4% | [2] -0.7% | [3] -0.9%

CC(=O)N1CCn2c3c(c4cc(C)ccc42)CCCC31 (stereo not given)
inactive: [1] 3.1% | [2] -0.3% | [3] -2.3%

Cc1ccc(C2=NOC(=O)/C2=C\C=C\c2ccccc2)cc1
inactive: [1] 2.1% | [2] 1% | [3] 0.5%

COc1ccc(Br)cc1C(=O)Nc1ccc(C(=O)O)cc1
inactive: [1] 1% | [2] 1% | [3] -2.2%

O=C1[C@@H]2CSCN2C(=O)CN1Cc1ccc(F)cc1
inactive: [1] 1.2% | [2] 0.7% | [3] 3.4%

Cc1c2c(nc3c(C)cccc13)OC(C)C2 (stereo not given)
inactive: [1] 2.9% | [2] -2.4% | [3] -4.3%

COc1cc2c(cc1OC)CN(Cc1ccc(C)s1)CC2
inactive: [1] 2.4% | [2] 0.7% | [3] -1.2%

COc1ccc(OC)c(-n2c(Cn3c(-c4ccccn4)nc4ccccc43)n[nH]c2=S)c1
inactive: [1] -3.4% | [2] -0.4% | [3] -0.7%

Cc1ccc(-c2nnc(-c3ccc4c(c3)OCO4)o2)cc1
inactive: [1] -1% | [2] -0.1% | [3] -8%

c1ccc2c(c1)CCCC2C1=NCCN1 (stereo not given)
inactive: [1] 0.7% | [2] 0.9% | [3] 0.6%

COc1ccc(CNCCC2(C(C)C)CCOC(C)(C)C2)cc1 (stereo not given)
inactive: [1] 1.9% | [2] 0.8% | [3] -4%

CCc1oc2ccccc2c1C(=O)c1cc(Br)c(O)c(Br)c1
inactive: [1] -6.8% | [2] -0.5% | [3] -0.4%

CC(COc1ccccc1)NC(C)C(O)c1ccc(O)cc1 (stereo not given)
inactive: [1] -1.7% | [2] 0.2% | [3] 0.2%

CC(C)CN1CCN(Cc2cccn2-c2ccccn2)CC1CCO (stereo not given)
inactive: [1] -0.4% | [2] -0.5% | [3] 3.6%

CN(C)CCOc1ccccc1Cc1ccccc1
inactive: [1] 19.8% | [2] 1.6% | [3] 3.4%

COc1ccc(C(=O)O)cc1F
inactive: [1] -1.9% | [2] -0.6% | [3] -1.1%

Cn1cc(CN2CCN(CCO)CC2)c(-c2ccc(Oc3ccccc3)cc2)n1
inactive: [1] 2.6% | [2] 0.5% | [3] -1.5%

CCOC(=O)C1NN=C(C(=O)c2ccccc2)C1c1ccc(Cl)cc1 (stereo not given)
inactive: [1] 3% | [2] 1.4% | [3] 3.2%

COc1ccc2c(c1O)Cc1ccccc1C2=O
inactive: [1] 0% | [2] -0.7% | [3] -3.9%

CC(=O)Nc1nc(CCC(C)C)cc2c1c(=O)oc1ccccc12
inactive: [1] 1.3% | [2] -0.1% | [3] -9.4%

COc1ccc2cc(C(=O)OC(C)C)sc(=O)c2c1OC
inactive: [1] 0% | [2] 1.8% | [3] -5.8%

Cc1cccc(CN2CCN(C(c3ccccc3)c3ccc(Cl)cc3)CC2)c1 (stereo not given)
inactive: [1] -0.2% | [2] -2% | [3] -9.2%

C/C(=N\NC(=O)c1ccccc1[N+](=O)[O-])c1ccc(Br)s1
inactive: [1] 1.5% | [2] 1.6% | [3] 5.5%

CC(=O)c1c(C)c(C)c2n1CCn1c(C)ccc1-2
inactive: [1] -0.2% | [2] -0.1% | [3] 0.9%

Cn1c(=O)oc2cc(S(=O)(=O)N3CCc4ccccc4C3)ccc21
inactive: [1] -0.9% | [2] -3% | [3] -3.5%

O=C(OCCNC(=O)c1ccc2ccccc2n1)c1ccc(F)cc1
inactive: [1] 1.8% | [2] -0.7% | [3] 4.4%

Cc1cccc(-c2ncc(CN3CCN(CC(C)C)C(CCO)C3)cn2)c1 (stereo not given)
inactive: [1] 2.6% | [2] 0.9% | [3] 0.4%

CCOc1cccc(N2C(=O)CC(N(CCc3ccc(OC)c(OC)c3)C(=O)CC)C2=O)c1 (stereo not given)
inactive: [1] 4.3% | [2] 0.7% | [3] 0.4%

CCOC(=O)c1cc2c(nc1N)CC(C)(CC)OC2 (stereo not given)
inactive: [1] 3.5% | [2] 1% | [3] -2.4%

O=Cc1ccc(O)c(O)c1
inactive: [1] -2% | [2] -1.1% | [3] -1%

CCOC(=O)c1c(O)c2c([nH]c1=O)CCCC2
inactive: [1] 2.3% | [2] -1.4% | [3] -3.9%

CCCN1C[C@H](CSC)C[C@@H]2c3cccc4[nH]cc(c34)C[C@H]21
inactive: [1] -8.5% | [2] -1.6% | [3] -33.7%

CCOC(=O)C1C(=O)OC2(CCOC(C)(C)C2)C1C(=O)OCC (stereo not given)
inactive: [1] -2.7% | [2] -0.2% | [3] -0.1%

COC(=O)C1=C(C)N(Cc2ccco2)C(=O)/C1=C\c1ccc([N+](=O)[O-])cc1
inactive: [1] 1% | [2] -0.6% | [3] -3.7%

C[C@]12CCC(=O)C=C1CC[C@@H]1[C@@H]2C(=O)C[C@@]2(C)[C@H]1CC[C@]2(O)C(=O)CO
inactive: [1] -4.6% | [2] -1.7% | [3] -0.3%

O=c1[nH]c(=O)n(C2CCCO2)cc1F (stereo not given)
inactive: [1] -5.7% | [2] -0.7% | [3] 1.8%

Cn1c(=O)[nH]c(=O)c2c1nc(Br)n2CCCO
inactive: [1] 2.3% | [2] 0.7% | [3] -5.7%

Oc1ccc(COCc2ccccc2)c2cccnc12
inactive: [1] -2% | [2] -3.5% | [3] -3.1%

COc1ccc(C(=O)N2c3cc4c(cc3C(C)=CC2(C)C)OCO4)cc1
inactive: [1] 3.7% | [2] 0% | [3] 4%

C=C(C)Cn1c(NCCOC)nc2c1c(=O)[nH]c(=O)n2C
inactive: [1] 0.2% | [2] -0.3% | [3] -5.2%

Cc1c(NC(=O)c2cccs2)cccc1[N+](=O)[O-]
inactive: [1] 4.2% | [2] 1.3% | [3] 5.7%

O=C(Oc1cccccc1=O)c1ccccc1
inactive: [1] 1.1% | [2] -1.5% | [3] 0.9%

CCOc1ccccc1C(=O)NCCC(=O)O
inactive: [1] 2.8% | [2] 1.9% | [3] 0.2%

O=C1CCCN1CCCn1cnc2c([nH]c3ccc(F)cc32)c1=O
inactive: [1] 0% | [2] -0.3% | [3] 2.3%

CN(C)CCC(c1ccccc1)c1ccccn1 (stereo not given)
inactive: [1] -2.8% | [2] -0.2% | [3] 2.6%

CC1(C)Oc2ccc(C#N)cc2[C@@H](N2CCCC2=O)[C@@H]1O
inactive: [1] 3% | [2] 0.5% | [3] 5.1%
